Data on two molecules can be found in PubChem BioAssay (NCATS).

The nature of experiment [1]: DH5-alpha competent E. coli microbial cell viability qHTS against the NCATS CANVASS Library (AID 1347377). The conditions noted are these: outcome: dose series up to 46.1 µM. An outline of the steps:
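Bacterial viability as ATP-dependent luminescence (BacTiter-Glo), read after overnight 37 °C exposure of DH5-alpha competent E. coli to compounds in 11-point titration.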
A general note: Quantitative high-throughput screening tests each substance at several concentrations.

Experiment [2] is described as follows: qHTS for H2AX Agonists against the NCATS CANVASS Library (AID 1347378). Further: potency means the concentration at half of the fitted maximal effect. In a few lines: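 Phospho-H2AX (S139) in CHO-K1 lysates measured by HTRF, reported as 665/615 nm emission ratio after 24 hr antibody incubation at room temperature. Cells were first treated with a compound series for 3 hr at 37C (0.76% DMSO final).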
Experiment [3] can be described thus: qHTS for Inflammasome Signaling Inhibitors: IL-1-beta AlphaLISA screen against the NCATS CANVASS Library (AID 1347379).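 Further: human THP-1 cells primed with LPS then triggered with ATP.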 The conditions noted are these: outcome: dose series up to 57.5 µM. In a few lines:
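Secreted IL-1B from human THP-1 cells quantified by AlphaLISA 16 hr after compound addition (final up to 57.5 uM). A 1 hr compound pretreatment preceded inflammasome activation with 250 ng/mL LPS plus 1.25 mM ATP (final).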

A short description of experiment [4]: qHTS for Antimalaria activity screened against the NCATS CANVASS Library (AID 1347380). Further: potency means the concentration at half of the fitted maximal effect; nearly all actives have a fitted effect of over 40% in size. The conditions noted are these: P. falciparum Dd2 growth, SYBR Green fluorescence, 72 h. From the text:
Natural products and their derivatives continue to be wellsprings of nascent therapeutic potential. However, many laboratories have limited resources for biological evaluation, leaving their previously isolated or synthesized compounds largely or completely untested. To address this issue, the Canvass library of natural products was assembled (https://tripod.nih.gov/canvass), in collaboration with academic and industry researchers, for quantitative high-throughput screening (qHTS) across a diverse set of cell-based and biochemical assays. […] The library was formatted into 1536-well plates and evaluated in 50 qHTS (in an 11-pnt concentration series) bioassays with broad scope of disease-relevant mechanisms. The resulting data set from 50 different assays was then systematically analyzed to identify overall trends and specific natural products with interesting biological activities. […] The proliferation assay assesses the ability of compounds to inhibit the proliferation and/or have cytotoxic effects (72 hr) against the asexual erythrocytic growth of Plasmodium falciparum Dd2, as determined by a SYBRGreen fluorescence assay. […]
Malaria-screen protocol: Assay adopted from Plouffe et al. 2008 PNAS 105: 9059; PMID: 18579783. […] The fluorescence signal was read using the EnVision (PerkinElmer) plate reader (bottom read) using a 485/14 nm excitation and 535/25 nm emission filters.

Experiment [5] is described as follows: Inflammasome Signaling qHTS Counterscreen: IL-1-beta AlphaLISA counterscreen against the NCATS CANVASS Library (AID 1347381).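 Further: cell-free check with purified IL-1β in medium and no THP-1 cells; series mostly up to about 57 µM.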 From the text:
(§1) Natural products and their derivatives continue to be wellsprings of nascent therapeutic potential. However, many laboratories have limited resources for biological evaluation, leaving their previously isolated or synthesized compounds largely or completely untested. To address this issue, the Canvass library of natural products was assembled (https://tripod.nih.gov/canvass), in collaboration with academic and industry researchers, for quantitative high-throughput screening (qHTS) across a diverse set of cell-based and biochemical assays. The pure (>85% purity by liquid chromatography/mass spectrometry [LC/MS]) Canvass library of 346 natural products were submitted by 45 academic laboratories and companies around the world. We collected pure natural products to circumvent deconvolution and structure elucidation due to time and resource limitations. The library was formatted into 1536-well plates and evaluated in 50 qHTS (in an 11-pnt concentration series) bioassays with broad scope of disease-relevant mechanisms. The resulting data set from 50 different assays was then systematically analyzed to identify overall trends and specific natural products with interesting biological activities. […]
IL-1-beta-counterscreen qHTS protocol: 1. […] The AlphaLISA signal was read by the EnVision plate reader (PerkinElmer) using a 680 nm excitation and 615 nm emission filters.

The nature of experiment [6]: Cytotoxicity qHTS for assessment of Hepg2 cells membrane integrity screened against the NCATS CANVASS Library (AID 1347387). In a few lines:
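Membrane damage quantified as fluorescent LDH-release signal (ex 560, em 590 nm) in HepG2 cells treated 5 hr at 37C. qHTS format, 11 concentrations spanning 0.59 nM - 46 uM final, cells plated at 2000 per well the night before.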

Experiment [7] in a line: qHTS for Activators of p53 Stress Response Pathway screened against the NCATS CANVASS Library (AID 1347388). An outline of the steps:
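Beta-lactamase reporter driven by p53 response elements in HCT-116 cells, read as the 460 nm/530 nm emission ratio after CCF4 loading, following 16 h of exposure to an 11-point series. Cell viability was measured in the same wells by CellTiter-Glo luminescence.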

Experiment [8] can be described thus: qHTS assay for small molecule disruptors of mitochondrial membrane potential screened against the NCATS CANVASS Library (AID 1347389). Further: nearly all actives have a fitted effect of over 60% in size. Further: potency means the concentration at half of the fitted maximal effect. An outline of the steps: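 Mitochondrial membrane potential in HepG2: 1 h compound treatment (11-point concentration series), 30 min m-MPI dye at 37C, then dual fluorescence of J-aggregates (ex 540/em 590) and monomers (ex 490/em 535); lower red/green ratio indicates depolarization.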

Experiment [9] can be described thus: qHTS for activators of dead-cell proteases activity screened against the NCATS CANVASS Library (AID 1347392).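 Further: luminescence from protease leaking out of membrane-damaged cells cleaving impermeant substrate; rising signal means more cytotoxicity.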 In a few lines: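 Luminescent dead-cell protease readout (AAF-aminoluciferin, 15 min, room temperature) after 5 h compound treatment of HepG2 cells (2000/well, pre-attached 18 h). Eleven concentrations.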
Experiment [10] is described as follows: qHTS for inhibitors of ER calcium dysfunction: SERCaMP assay screened against the NCATS CANVASS Library (AID 1347393). Further: nearly all actives have a fitted effect of over 40% in size. Further: potency means the concentration at half of the fitted maximal effect.
From the text: as §1
SERCaMP assay protocol: 1. […] Luminescence signal was obtained via the ViewLux plate reader (Perkin Elmer) using the clear emission filter and 1x binning, 5 seconds exposure settings.

Inconclusive results are not listed. Activity calls are given as the source filed them. The call rests on the fitted dose curve; in most records, active means well fitted curve in the direction sought with a large enough effect; inconclusive means small, poorly fitted or top-dose-only effect, or another doubt; inactive means no such curve, though single readings can be large; an effect the other way counts as inactive or inconclusive.

Regarding `O=C(O)c1cc(O)c(O)c(O)c1`, the call in experiment [1], in experiment [3], in experiment [5], in experiment [6], in experiment [7] and in experiment [9] was inactive. Besides, the Potency entry in [2], in [8] and in experiment [10] was “inactive” each time. Besides, in experiment [4], the Potency was 0.0053 µM (active).
On to `O=c1cc(-c2ccccc2)oc2c(O)c(O)ccc12`, for which the molecule was classed as inactive in [1], in [3], in experiment [5], in [6], in experiment [7] and in experiment [9]. Also, the Potency in experiment [2] is 34.4 µM (active); in experiment [4], 0.0067 µM (active); in experiment [8], 18.6 µM (active); in experiment [10], 38.4 µM (active).
